Data taken from PubChem BioAssay (Tox21).
Values joined by “and” are separate entries in the source; they are usually repeats but may differ in a detail not shown here. Equal entries are not always repeated. Results filed as inconclusive are left out. Some structures have more than one record in an assay (separate samples or runs), and their calls can disagree. Active and inactive are the calls of the source. Unless noted, the call rests on the fitted dose curve; in most records, active means well fitted curve in the direction sought with a large enough effect in the repeat runs; inconclusive means weak or mixed curves; inactive means no such curve, though single readings can be large; an effect the other way counts as inactive or inconclusive.

Tests used:
[1] = qHTS assay for small molecule agonists of the p53 signaling pathway (AID 651631; calls by dose curve; further: nearly all actives have a fitted effect of over 15% in size)
Outline: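 Testing took place in human colorectal HCT-116 cells with stable p53RE-driven beta-lactamase. After 16 h of compound exposure at 37 °C, a FRET substrate was added and fluorescence recorded 2 h later.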

[2] = qHTS assay for small molecules that induce genotoxicity in human embryonic kidney cells expressing luciferase-tagged ATAD5 (AID 651632); further: nearly all actives have a fitted effect of over 15% in size
Outline: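 Genotoxicity read-out via ATAD5-luciferase: HEK293T cells, 16 hr compound incubation at 37C, Amplite detection.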

[3] = qHTS assay for small molecule agonists of the p53 signaling pathway - cell viability (AID 651633; calls by dose curve; further: series mostly up to about 83 µM; nearly all actives have a fitted effect of over 30% in size)
Outline: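 Viability counter-read: CellTiter-Glo luminescence (30 min, room temperature) in the same p53RE-bla plates. These plates had been exposed to compounds for 16 h at 37 C.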

[4] = qHTS assay for small molecules that induce genotoxicity in human embryonic kidney cells expressing luciferase-tagged ATAD5 - cell viability (AID 651634; calls by dose curve; further: nearly all actives have a fitted effect of over 25% in size)
Outline: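 Live-cell protease activity (CellTiter-Fluor, fluorescence) indicates viability. HEK293T cells with luciferase-tagged ATAD5; 15.5 hr compound treatment at 37C.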

[5] = qHTS assay for small molecule disruptors of the mitochondrial membrane potential - cell viability (AID 720634; calls by dose curve; further: nearly all actives have a fitted effect of over 20% in size; further: potency means the concentration at half of the fitted maximal effect)
Outline: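 Human hepatoma HepG2 cells were treated for 1 hr with test chemicals, then given m-MPI dye and CellTiter-Glo. Cell viability reflects luminescence proportional to cellular ATP.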

[6] = qHTS assay for small molecule disruptors of the mitochondrial membrane potential (AID 720635); further: potency means the concentration at half of the fitted maximal effect
Outline: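 Mitochondrial membrane potential tracked with Mito-MPS dye, red aggregates (ex 540/em 590 nm) against green monomers (ex 490/em 535 nm). Compound treatment 1 hr at 37C, dye 30 min in HepG2.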

[7] = qHTS assay to test for compound auto fluorescence at 590 nm (red) in HepG2 cells (AID 720674)
Outline: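 1 hr compound incubation on HepG2 cells, 37 C, 5% CO2; plate read ex 540 nm / em 590 nm; intensities reported as Rose Bengal sodium equivalents.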

[8] = qHTS assay to test for compound auto fluorescence at 535 nm (green) in HepG2 cells (AID 720675)
[9] = qHTS assay to test for compound auto fluorescence at 460 nm (blue) in HEK293 cells (AID 720678)
Outline: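 Auto fluorescence in the blue band was quantified as triamterene equivalency. HEK293 cells were seeded at 2,000/well, dosed after a 4-5 hr attachment, and kept overnight at 37C before the 405/460 nm reading.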

[10] = qHTS assay to test for compound auto fluorescence at 590 nm (red) in HEK293 cells (AID 720679)
Outline: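 Autofluorescence equivalency to Rose Bengal sodium, 540/590nm, in HEK293 cells exposed overnight to 23 nL compound per well.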

[11] = qHTS assay to test for compound auto fluorescence at 535 nm (green) in HEK293 cells (AID 720680)
[12] = qHTS assay to test for compound auto fluorescence at 460 nm (blue) in HEK293 cell free culture (AID 720681)
Outline: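 Blue fluorescence (Ex 405/Em 460 nm, triamterene-equivalent) was read immediately after pin transfer of compound or DMSO into medium (DMEM, 10% FBS) without cells.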

[13] = qHTS assay to test for compound auto fluorescence at 535 nm (green) in HEK293 cell free culture (AID 720682)
Outline: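 DMEM + 10% FBS, cell-free; cpd or DMSO pinned in; Ex485/Em535 read; output as fluorescein-equivalent signal.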

[14] = qHTS assay to test for compound auto fluorescence at 460 nm (blue) in HepG2 cell free culture (AID 720685)
Outline: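 Compound (23 nL) or DMSO pinned into cell-free MEM with 10% FBS; blue fluorescence read at 405/460 nm excitation/emission, expressed as auto-fluorescence equivalency to triamterene.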

[15] = qHTS assay to test for compound auto fluorescence at 535 nm (green) in HepG2 cell free culture (AID 720686)
[16] = qHTS assay to test for compound auto fluorescence at 460 nm (blue) in HepG2 cells (AID 720687)
Outline: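 Blue-channel autofluorescence (Ex/Em 405/460 nm, triamterene-equivalent) was measured after 1 hr compound exposure at 37 C, 5% CO2. Cells were HepG2, plated overnight at 37 C in MEM plus 10% FBS.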

[17] = qHTS assay to test for compound auto fluorescence at 590 nm (red) in HEK293 cell free culture (AID 720683)
Outline: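 Red-channel autofluorescence of compounds in culture medium (DMEM, 10% FBS), no cells, measured at 540/590 nm. Rose Bengal sodium is the reference fluorophore for equivalence.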

[18] = target: Glucocorticoid receptor (Homo sapiens) (UniProt P04150); assay: qHTS assay to identify small molecule agonists of the glucocorticoid receptor (GR) signaling pathway (AID 720691; active means well fitted activation curve with a large enough effect in the signal ratio in the repeat runs, not every such curve was filed as active; the % refers to the signal ratio)
Glucocorticoid receptor (Homo sapiens), sequence (P04150 whole entry, looked up): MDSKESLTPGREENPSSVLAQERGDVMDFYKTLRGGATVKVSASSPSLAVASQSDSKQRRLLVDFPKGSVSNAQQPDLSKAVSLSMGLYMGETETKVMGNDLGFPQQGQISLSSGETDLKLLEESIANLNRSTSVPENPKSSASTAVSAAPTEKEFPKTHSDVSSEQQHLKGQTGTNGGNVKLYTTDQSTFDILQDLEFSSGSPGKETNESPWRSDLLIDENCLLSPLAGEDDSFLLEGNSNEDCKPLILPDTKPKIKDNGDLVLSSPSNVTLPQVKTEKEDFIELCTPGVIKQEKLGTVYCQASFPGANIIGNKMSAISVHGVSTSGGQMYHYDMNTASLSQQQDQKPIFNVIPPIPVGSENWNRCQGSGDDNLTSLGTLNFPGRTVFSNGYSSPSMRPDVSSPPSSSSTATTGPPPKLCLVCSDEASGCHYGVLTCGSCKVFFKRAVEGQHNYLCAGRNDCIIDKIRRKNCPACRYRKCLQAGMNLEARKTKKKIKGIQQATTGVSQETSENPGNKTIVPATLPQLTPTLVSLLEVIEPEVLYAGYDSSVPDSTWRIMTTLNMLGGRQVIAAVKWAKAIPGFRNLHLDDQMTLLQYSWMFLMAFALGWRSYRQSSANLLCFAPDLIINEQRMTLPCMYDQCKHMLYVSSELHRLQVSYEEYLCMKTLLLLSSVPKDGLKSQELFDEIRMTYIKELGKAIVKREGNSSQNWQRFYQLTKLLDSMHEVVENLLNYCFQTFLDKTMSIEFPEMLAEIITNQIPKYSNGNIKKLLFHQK
Outline: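 Beta-lactamase reporter activity, read as fluorescence intensity, was measured in GR-bla HeLa cells exposed to compounds for 18 h at 37 C and then loaded with LiveBLAzer B/G FRET substrate for 2 h at room temperature.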

[19] = target: Glucocorticoid receptor (Homo sapiens) (UniProt P04150); assay: qHTS assay to identify small molecule antagonists of the glucocorticoid receptor (GR) signaling pathway (AID 720692; active means well fitted inhibition curve with a large enough effect in the signal ratio in the repeat runs, not every such curve was filed as active; the % refers to the signal ratio)
Outline: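 Fluorescence from cleaved LiveBLAzer B/G FRET substrate reports GRE-driven beta-lactamase in HeLa cells; compounds are tested against 5 nM dexamethasone (final) over 18 h at 37 C, substrate incubation 2 h at room temperature.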

[20] = qHTS assay to test for compound auto fluorescence at 590 nm (red) in HepG2 cell free culture (AID 720684)
Outline: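 Plate contents were MEM with 10% FBS plus test compound or DMSO, no cells. Fluorescence was recorded with 540 nm excitation and 590 nm emission.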

Measured: Potency

O=[N+]([O-])c1ccc(Oc2ccc(Cl)cc2Cl)cc1
active: [6] 54.8 µM and 30.6 µM
not listed: [17] | [18] | [19] | [20]
inactive: all other assays above

Cc1ccccc1O
not listed: [19] | [20]
inactive: all other assays above

CC(C)N1C(=O)c2ccccc2NS1(=O)=O
inactive and 48.6 µM (active): [6]
not listed: [17] | [18] | [20]
inactive: all other assays above

C=CCO
not listed: [17] | [19] | [20]
inactive: all other assays above

CCc1cccc(C)c1N(C(=O)CCl)C(C)COC (stereo not drawn)
not listed: [18] | [19] | [20]
inactive: all other assays above

COC(=O)NS(=O)(=O)c1ccc(N)cc1
not listed: [18] | [19] | [20]
inactive: all other assays above

CN(C)CCO
not listed: [19]
inactive: all other assays above

O=C(NC(=O)c1c(F)cccc1F)Nc1cc(Cl)c(OC(F)(F)C(F)C(F)(F)F)cc1Cl (stereo not drawn)
active: [5] 6.68 µM and 7.7 µM | [6] 5.31 µM and 7.7 µM
not listed: [17]
inactive: all other assays above

O=c1[nH]c(=O)[nH]c(=O)[nH]1
not listed: [17] | [19] | [20]
inactive: all other assays above

CCCCN(CC)C(=O)SCCC
not listed: [18] | [19]
inactive: all other assays above

NCCc1ccc(O)cc1
not listed: [19]
inactive: all other assays above

COCCl
not listed: [17] | [19] | [20]
inactive: all other assays above

CCNc1nc(NC(C)(C)C)nc(SC)n1
active: [6] 27.3 µM
not listed: [18]
inactive: all other assays above

CNC(=O)Oc1ccccc1OC(C)C
not listed: [18] | [19] | [20]
inactive: all other assays above

O=NN1CCCC1
not listed: [17] | [20]
inactive: all other assays above

Nc1c(Cl)c(Cl)nc(C(=O)O)c1Cl
inactive and 56.1 µM (active): [6]
not listed: [18] | [19]
inactive: all other assays above
